Assay results from PubChem BioAssay (NCI).
This is part of a sample that, as a whole, favours compounds with a hit. Of some 83,000 tested, about 20% had one in any assay.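 Interpretation: 100, growth as untreated; towards 0, rising growth inhibition; 0, no net growth; 0 to -100, cell death. Compounds scoring below 10 were considered active.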 Activity calls are given as the source filed them.

These compounds were tested on HOP-62 NSCLC (assay: NCI-60 one-dose screen, 48 h (100 = growth as untreated, 0 = no growth, -100 = all killed)). Details: 10 µM unless noted.

| Compound | growth |
| --- | --- |
| CCC1CCc2nc3sc(C(=O)Nc4ccccc4F)c(N)c3cc2C1 (stereo not drawn) | 76.4% (inactive) |
| Cc1nn(-c2ccc(Cl)cc2)c(=O)n1CCOc1ccccc1Cl | 75.2% (inactive) |
| COc1cc(/C=C2\CCCC3=C2NC(C)=NC3c2cc(OC)c(OC)c(OC)c2)cc(OC)c1OC (stereo not drawn) | 22% (inactive) |
| c1ccc([P+](CCC[P+](c2ccccc2)(c2ccccc2)c2ccccc2)(c2ccccc2)c2ccccc2)cc1 | 75.3% (inactive) |
| CC1=C(C#N)C(C)(C)C(C#N)=C(C)N1 | 109% (inactive) |
| COc1cc(C(=O)OCCCCCCCCCCC[P+](c2ccccc2)(c2ccccc2)c2ccccc2)ccc1O | -83.8% (active) |
| Nc1c(C(=O)Nc2ccccc2)sc2nc3c(cc12)CCCCC3 | 7.61% (active) |
| COc1cccc(C2CC(=O)Nc3c2c(C)nn3-c2nc3ccccc3[nH]2)c1OC (stereo not drawn) | 57.4% (inactive) |
| COc1cc(C(=O)/C=C/c2cc(C(=O)c3cc(OC)c(OC)c(OC)c3)ccc2OC)ccc1N | 43.2% (inactive) |
| COc1ccc(NC(=O)c2cc3ccccc3nc2Nc2cc(OC)c(OC)c(OC)c2)cc1 | 84.1% (inactive) |
| O=S(=O)(O)CCl | 112% (inactive) |
| O=C(CN1CCOCC1)Nc1ccc(-c2nc3ccccc3s2)cc1 | 106% (inactive) |
| COc1cc(/C=C\c2cc(OC)c(OC)c(OC)c2)cc(N/C=C\C(=O)c2c[nH]c3ccccc23)c1OC | 83% (inactive) |
| CC(C)C[C@H](NC(=O)[C@@H](Cc1ccccc1)n1ccc(Nc2ccccc2)cc1=O)B(O)O | -21.6% (active) |
| Cc1ccc2c(c1)C(=O)C(c1c(-c3[nH]c(=O)c4ccc(C)cc4c3O)c(O)c3ccccc3c1O)=NC2=O | 8.69% (active) |
| C=CCn1c(C)nc2ccc(Nc3nc(Nc4ccc(F)cc4)nc4ccccc34)cc21 | 75.9% (inactive) |
| COc1ccccc1CNCCCN1C(=O)c2ccc3c4c(ccc(c24)C1=O)C(=O)N(CCCNCCCCNCCCCN)C3=O | 22.2% (inactive) |
| COc1ccc2c(c1)C(=O)/C(=C/c1ccc(O)cc1)O2 | 90.8% (inactive) |
| COc1ccc(-c2cn[nH]c2-c2cc(OC)c3c(c2)OCO3)cc1 | 22.1% (inactive) |

| Compound | growth |
| --- | --- |
| CCCCCCCCCCCCNC(=S)N/N=C/c1ccc(Cl)c(Cl)c1 | 105% (inactive) |
| O=C1Nc2ccc(Br)cc2C1=N/C=c1\[nH]c(=O)/c(=C/c2ccc(Cl)cc2)s1 | 84.1% (inactive) |
| O=C(CNc1c(Cl)cccc1Cl)Nc1ccc(-c2nc3ccccc3s2)cc1 | 118% (inactive) |
| CCn1c(=O)c2c(=O)c3c4c(oc3oc2c2ccccc21)C(=O)c1ccccc1C4=O | 80.3% (inactive) |
| CN1CCN(c2ccc3cc(-c4nc5ccccc5[nH]4)c(=O)oc3c2)CC1 | 98% (inactive) |
| COc1ccc(OC)c(C(=O)c2oc3ccc(Br)cc3c2N)c1 | 33.6% (inactive) |
| Cc1ccc(Cn2c(-c3nonc3N)nc3ccccc32)cc1 | 76.5% (inactive) |
| Cc1ccc(S(=O)(=O)NCCCNc2nccc(-c3c(-c4ccccc4)nc4sccn34)n2)cc1 | 124% (inactive) |
| COC1=CC(c2ccc[nH]2)=N/C1=C\c1[nH]c(C)c(C(=O)CCCCC(=O)Oc2ccc3c(c2)CCC2C3CC[C@]3(C)[C@@H](O)CC[C@@H]23)c1C (stereo partly drawn) | 68.4% (inactive) |
| Cc1cccc(NC(=O)c2sc3nc4c(cc3c2N)CCC4)c1C | 35.6% (inactive) |
| Nc1c(C(=O)Nc2c(Cl)cccc2Cl)sc2nc3c(cc12)CCCCC3 | 53.9% (inactive) |
| COc1cc(OC)c(C(=O)/C=C/c2ccc(C(F)(F)F)cc2)c(OC)c1 | 55.1% (inactive) |
| Cn1c(-c2nonc2NC(=O)c2ccc(F)cc2)nc2ccccc21 | 120% (inactive) |
| CCOC(=O)C1=C(CSC(=S)N(C2CCCCC2)C2CCCCC2)N(C)C(=O)NC1c1ccccc1 (stereo not drawn) | 63.1% (inactive) |
| COC12CC(=O)C(C(C)=O)=C(O)C1(C)c1c(O)c(C)c(O)c(C(C)=O)c1O2 (stereo not drawn) | 86% (inactive) |
| COc1ccc(C2=CC(c3ccc(Oc4ccnc5cc(Cl)ccc45)c(OC)c3)c3c(nc(OC)[nH]c3=O)N2)cc1 (stereo not drawn) | 81.8% (inactive) |
| COc1ccc(Cn2cc(COc3cc(/C=C/C(=O)c4cc(OC)c(OC)c(OC)c4)ccc3OC)nn2)cc1 | 19.2% (inactive) |
| O=C(Nc1ccc(OCc2nnc(-c3ccc(Cl)cc3)o2)c(F)c1)Nc1ccc(Cl)c(Cl)c1 | 47.5% (inactive) |
| O=C(CNc1ccc(Cl)cc1)Nc1ccc(-c2nc3ccccc3s2)cc1 | 116% (inactive) |
